Compounds without any hit were thinned out: in the full panel of roughly 83,000, 20% have a hit.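 48-hour exposure, single concentration, 96-well plates; percent growth endpoint where 0 means no net growth. Active: below 10.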 Values without a mark were called inactive. The source made the active and inactive calls.
system: MDA-MB-468 breast; experiment: NCI-60 one-dose screen, 48 h (100 = growth as untreated, 0 = no growth, -100 = all killed); conditions: 10 µM unless noted

SMILES | growth
COc1ccccc1NC(=O)Nc1ccc(-c2nc3ccccc3o2)cc1 | 101%
O=C1NCC(c2cc3ccccc3[nH]c2=O)Nc2ccccc21 (stereo not given) | 97.5%
CC(C)COC(=O)NC(C)(C)C | 96.5%
COc1ccc(C(O)c2cc3c(N)c(C(=O)Nc4cccc(OC)c4)sc3nc2C)cc1 (stereo not given) | 5.65% (active)
CC(=O)Nc1ccc(S(=O)(=O)N2C(=O)CCC2C(=O)Nc2ccc(Br)cc2)cc1 (stereo not given) | 20.6%
Cn1c2ccccc2c2c3c(c4c5cccnc5[nH]c4c21)C(=O)N(O)C3=O | 0.0154% (active)
Cc1ccc(NC(=O)c2sc3nc4c(cc3c2N)C(=O)CCC4)cc1C | 50.7%
CSc1oc(C)nc1[P+](c1ccccc1)(c1ccccc1)c1ccccc1 | -4.41% (active)
CC(=O)/C(=C/c1ccc(Br)cc1)C(=O)c1ccccc1 | 92.3%
CCCCOc1ccc(/C=N/Nc2cc(C)nc3ccc(Cl)cc23)cc1 | -65.9% (active)
O=C(N/N=C/c1ccc(F)cc1)c1[nH]c2ccc(I)cc2c1-c1ccccc1 | 17.8%
O=[N+]([O-])c1cc2c(cc1Br)-c1ccccc1C2 | 16.7%
CCn1nc(-c2ccc(C(=O)OC)cc2)nc2c(=O)n(C)c(=O)nc1-2 | 82%
CCOC(=O)CC(c1ccccc1)C(C#N)c1ccccc1 (stereo not given) | 101%
C[C@]12CC[C@@H]3c4ccc(O)cc4C[C@@H](O)[C@H]3[C@@H]1CC[C@@H]2O | 98.1%
CCCCCCCCC(=O)Nc1ccc(O)cc1 | 100%
O=S(=O)(NC1c2ccccc2Oc2ccccc21)c1ccccc1 | 87.6%
N#CCCOc1ccccc1 | 114%
COc1ccc([C@H]2C(=O)N(c3cc(OC)c(OC)c(OC)c3)[C@@H]2c2ccc(OC)c(O)c2)cc1 | -2.22% (active)
O=C(NC1=CC(=O)c2ccccc2C1=O)c1ccccc1 | -91% (active)

SMILES | growth
O=C(O)CCCc1cnc2c3sccc3nc(SCc3c(Cl)cccc3Cl)n12 | 60.9%
Cc1nn(-c2ccc(Br)cc2)c2nc3c(nc12)C(=O)C(=O)c1ccccc1-3 | 95.1%
O=C1Nc2ccccc2/C1=C\c1c(-c2ccc(F)cc2)nc2ccccn12 | 40.8%
CCOC(=O)C(=CNc1ccccc1[N+](=O)[O-])C(=O)OCC | 86%
CCCC(=O)OCC(COC(=O)CCC)OC(=O)CCC | 89%
Cc1cc(-c2cc(OC(=O)c3ccccc3)ccc2Cl)cc2nnc(Nc3ccc(OCCN4CCCC4)cc3)nc12 | 84.3%
CC(=O)NC1(C(=O)O)CCCC1 | 116%
C[C@@H]1O[C@@H](O[C@@H]2C[C@H](c3ccc4c(c3O)C(=O)C3=C(C4=O)[C@@]4(O)C(=O)C[C@](C)(O)C[C@@]4(O)C=C3)O[C@H](C)[C@H]2O)C[C@H](O)[C@@H]1O | 106%
COc1cc(C2C=C(C)N=C3SC(C)=NN32)cc(OC)c1OC (stereo not given) | 106%
COc1cccc(-c2nn(C(C)(C)C)cc2-c2ccnc(NCCCNS(=O)(=O)c3ccc(C)cc3)c2)c1 | 104%
O=C1[C@@H]2Cc3c([nH]c4ccccc34)[C@H](c3ccc(Cl)cc3)N2C(=O)CN1C1CCN(Cc2ccccc2)CC1 | 23.1%
CC1=CC=C(NC(=O)/C=C/c2ccccc2)CC1Nc1nccc(-c2cccnc2)n1 (stereo not given) | 3.07% (active)
CCOC(=O)CO | 99%
C=C(C)[C@@H]1CC[C@]2(C(=O)NCC#CCN3CCN(C)CC3)CC[C@]3(C)[C@H](CC[C@@H]4[C@@](C)(CCC#N)[C@H](C(=C)C)CC[C@]43C)[C@@H]12 | 18.7%
CCOc1cc(Cl)c(C(C)NC(=O)c2cccc(OC)c2)cc1OCC (stereo not given) | -61.6% (active)
CC1=CSC2=NCCN12 | 118%
Nc1c(Br)cc(Br)cc1-c1n[nH]c(=O)[nH]c1=O | 104%
C=C(C=O)[C@@H]1CC[C@]2(C)[C@H](C(=O)C=C3[C@H]4C[C@](C)(C(=O)OC)CC[C@]4(C)CC[C@]32C)[C@@]1(C)CCC#N | 80.2%
COc1ccc(-c2n[nH]nc2-c2cc3ccccc3s2)cc1O | 40.8%
ONc1nc(NO)c2[nH]cnc2n1 | 47.6%
